# Paper PMC10726135, “HNF4α isoforms regulate the circadian balance between carbohydrate and lipid metabolism in the liver”
# In all, about 18,000 sequences were measured (“log2 normalized intensity”: median about 0.36, highest 2% from about 7.3 on). This excerpt belongs to a sample that is enriched for the highest values.
# Biological target: T1, HNF4alpha8 (COS-7 nuclear extract) (Homo sapiens, UniProt P41235-5 1-452)
# T1 sequence: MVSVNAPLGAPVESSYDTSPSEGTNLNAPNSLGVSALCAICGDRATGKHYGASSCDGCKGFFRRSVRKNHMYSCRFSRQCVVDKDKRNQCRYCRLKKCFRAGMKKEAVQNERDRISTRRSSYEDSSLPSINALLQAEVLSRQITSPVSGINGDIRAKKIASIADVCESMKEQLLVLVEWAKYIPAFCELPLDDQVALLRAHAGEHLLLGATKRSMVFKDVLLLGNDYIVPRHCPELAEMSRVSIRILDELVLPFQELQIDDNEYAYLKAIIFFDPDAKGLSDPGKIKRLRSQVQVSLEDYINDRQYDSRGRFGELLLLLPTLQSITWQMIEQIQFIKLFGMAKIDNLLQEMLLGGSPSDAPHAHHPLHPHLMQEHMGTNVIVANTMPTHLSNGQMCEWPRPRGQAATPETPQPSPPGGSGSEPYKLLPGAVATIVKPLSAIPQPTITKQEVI
# Assay: protein-binding microarray; COS-7 nuclear extract on double-stranded Agilent 4x180k PBM; binding buffer, salt, pH and temperature not given in the material; high values mean tight binding
# Details: chain copies: 2; label: 3' end of strand 1 on the slide; dsDNA, one strand shown
# Method in brief: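 Nuclear extracts came from COS-7 cells transiently transfected by CaPO4 with a human HNF4α isoform expression vector. They were applied to a custom Agilent SurePrint G3 4x180k array of ~60-nt oligonucleotides, made double-stranded, with ~44,000 test sequences spotted in quadruplicate. Bound HNF4α was imaged at 2-µm resolution on an Agilent G2565CA scanner. Binding signal was taken as background-corrected, normalized gProcessedSignal from Agilent software.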
row,Sequence,binding signal
1,CCTCCTGCTTAGCGGCCTTCCCCTTTTTCTGCCTAGGGAGATTAGAGTATCGGTCGA,1.99 log2 normalized intensity
2,CAAGAATGCAAAGCCCTGGCTGACCTTTAGGCCTAGGGAGATTAGAGTATCGGTCGA,5.88 log2 normalized intensity
3,AGGCCGGTTGGCCAGGTTCCTCCACCGTCAGCCTAGGGAGATTAGAGTATCGGTCGA,-0.785 log2 normalized intensity
4,GGAATGACCTTTGATATTTGTGCCTAGTGGGCCTAGGGAGATTAGAGTATCGGTCGA,5.39 log2 normalized intensity
5,CTTATAAATCTTCAACTGGAGGATAAAGTTGCCTAGGGAGATTAGAGTATCGGTCGA,1.09 log2 normalized intensity
6,ACTTTGCCCTTTTTTTCTCTCCCCTTTTAAGCCTAGGGAGATTAGAGTATCGGTCGA,2.63 log2 normalized intensity
7,CTATCTCAGATAGCTTTAGCCGGACTTTGTGCCTAGGGAGATTAGAGTATCGGTCGA,5.85 log2 normalized intensity
8,CTTCTTTGCTTAAGCATAGCAAAAGTGACCGCCTAGGGAGATTAGAGTATCGGTCGA,3.13 log2 normalized intensity
9,CACAGCTCGACCTTTGACCTTCGGCTTCCCGCCTAGGGAGATTAGAGTATCGGTCGA,9.06 log2 normalized intensity
10,ACAGGAGATCAGATGGGGTGAACTTTGGACGCCTAGGGAGATTAGAGTATCGGTCGA,9.11 log2 normalized intensity
11,GCAATGTGGACTTTGTCCTGTGGGCTGTAAGCCTAGGGAGATTAGAGTATCGGTCGA,8.03 log2 normalized intensity
12,CCCCGCCCGCAGCCCAGTCTTGGCCCCACCGCCTAGGGAGATTAGAGTATCGGTCGA,6.38 log2 normalized intensity
13,GCCTGCCCTTCGCTCCCCGACCTCCTGCTGGCCTAGGGAGATTAGAGTATCGGTCGA,2.62 log2 normalized intensity
14,AGTGGTTTCAAGGTGACCCCACGGAGCTGCGCCTAGGGAGATTAGAGTATCGGTCGA,3 log2 normalized intensity
15,CTAAGAGATTTGAATATGTACATGGACTTTGCCTAGGGAGATTAGAGTATCGGTCGA,6.92 log2 normalized intensity
16,AGGCTGGGGCCCCATCGACCTTTGCTCCCGGCCTAGGGAGATTAGAGTATCGGTCGA,10.5 log2 normalized intensity
17,AATGATGATGACTTTTGACCCCAGGGGAAAGCCTAGGGAGATTAGAGTATCGGTCGA,6.38 log2 normalized intensity
18,ATTCCAGTGTTTCAAAGGAGTGTCTTTCTCGCCTAGGGAGATTAGAGTATCGGTCGA,1.51 log2 normalized intensity
19,CTGCCCTTTGGAACCTGCCCTCTGTCCCATGCCTAGGGAGATTAGAGTATCGGTCGA,4.63 log2 normalized intensity
20,CTCTTTGGTGCAAAGGTCAGGACAAGGCTCGCCTAGGGAGATTAGAGTATCGGTCGA,4.73 log2 normalized intensity
21,CCACTCTTTTTTAGACTTTGACCTCCATATGCCTAGGGAGATTAGAGTATCGGTCGA,8.93 log2 normalized intensity
22,GAGGACTTTGGCCTTTTGTGAGATATGGACGCCTAGGGAGATTAGAGTATCGGTCGA,4.16 log2 normalized intensity
23,CTTTGATAGCCAAGCCAACCAGGAGAATTTGCCTAGGGAGATTAGAGTATCGGTCGA,2.31 log2 normalized intensity
24,ATTCTCTTATCTACTTTAAGATTTGACCCTGCCTAGGGAGATTAGAGTATCGGTCGA,5.76 log2 normalized intensity
25,AGGGAATTTCTAGGTTTGATCTTTGCCCTAGCCTAGGGAGATTAGAGTATCGGTCGA,7.66 log2 normalized intensity
